Laboratory results as given in PubChem BioAssay (Tox21).
Results filed as inconclusive are left out. Values without a mark were called inactive. The source made the active and inactive calls. Calls come from the whole dose curve; as a rule, active = well fitted cell-killing curve with a large enough effect in the repeat runs; inconclusive = weak or mixed curves, or effect the other way; inactive = flat fitted curve, though single readings scatter.

Test: qHTS assay to identify small molecule antagonists of the estrogen receptor alpha (ER-alpha) signaling pathway using the BG1 cell line in the presence of 0.1 nM 17-beta-estradiol - cell viability counter screen (AID 1259241); note: nearly all actives have a fitted effect of over 40% in size
Conditions: VM7Luc4E2 (BG1) viability, CellTiter-Fluor protease, 22 h, 0.1 nM estradiol agonist added; series mostly up to 92.4 µM; activity change, negative = cytotoxicity: at the top concentration
Source text: National Center for Advancing Translational Sciences [NCATS]
NIH Chemical Genomics Center [NCGC]
U.S. Environmental Protection Agency [EPA]
National Institutes of Environmental Health Sciences [NIEHS]
National Toxicology Program [NTP]
U.S. Food and Drug Administration [FDA]
Estrogen receptor (ER), a member of the nuclear hormone receptor plays an important role in development, metabolic homeostasis and reproduction. Two subtypes of ER, ER-alpha and ER-beta, have similar expression patterns with some uniqueness in both types. Endocrine disrupting chemicals (EDCs) and their interactions with steroid hormone receptors like ER causes disruption of normal endocrine function. Therefore, it is important to understand the effect of environmental chemicals in ER signaling pathway. For identifying ER antagonists, VM7Luc4E2 cell line was used to screen against Tox21 compound libraries.
VM7Luc4E2 cell line (provided by Denison MS, University of California) endogenously express full-length ER-alpha and is stably transfected with a plasmid containing four estrogen responsive elements (ERE) upstream of a luciferase reporter gene. The current screening for identification of ER-alpha inhibitors against Tox21 compound libraries used lower concentration (0.1 nM) of 17beta-Estradiol as a stimulator. The cytotoxicity of the Tox21 compound libraries against VM7Luc4E2 cell line was tested by measuring live-cell protease activity using CellTiter-Fluor assay in the same wells.
Tox21 Assay Protocol Summary:
VM7Luc4E2 cells were cultured in phenol red free assay medium containing 10% charcoal stripped FBS for 5 days prior to the assay. The cells were dispensed at 4,000 cells/well in 4 uL of assay medium into white wall/solid-bottom 1536-well plates (Corning Life Sciences, Corning, NY) using a Multidrop Combi (ThermoFisher Scientific, Waltham, MA) dispenser. After the assay plates were incubated at 37C and 5% CO2 for 24 hr, 23 nL of compounds dissolved in DMSO, positive controls or DMSO only was transferred to the assay plates by a Pintool station (Kalypsys, San Diego, CA). The transfer of compounds was followed by the addition of 1 uL of 0.1 nM (final concentration) agonist (17beta-Estradiol)/assay medium using a Flying Reagent Dispenser (FRD, Aurora Discovery, San Diego, CA). The plates were incubated at 37C and 5% CO2 for 22 hr. For cytotoxicity assay, 1 uL of CellTiter-Fluor reagent (Promega Corporation, Madison, WI) was added to each well using the FRD and after 30 min incubation at 37C and 5% CO2, The fluorescence intensity was measured using ViewLux plate reader (PerkinElmer, Shelton, CT).
% is set by controls: 0 for no effect and ±100 for the full control effect; potency is the fitted concentration of half-maximal effect.

Row | SMILES | activity change, negative = cytotoxicity | Potency
1 | Cn1c(=O)[nH]c2ncn(C)c2c1=O | 3.45% | 
2 | CN1CCN(CCCN2c3ccccc3Sc3ccc(C(F)(F)F)cc32)CC1 | -6.11% [at 42.5 µM] | 
3 | O=C1OC2(c3ccccc31)c1ccc(O)c(Br)c1Oc1c2ccc(O)c1Br | -4.25% | 
4 | Cc1cc(Br)ccc1NC(=O)CCl |  | 61.1 µM (active)
5 | CC(C)(C)c1ccc(OC2CCCCC2O)cc1 (stereo not given) | -8.79% | 
6 | Cc1ccc(Cl)c(N)c1Cl | -1.19% | 
7 | COCCC(=O)OC | -20.9% | 
8 | O=C(Cl)c1ccc(Cl)cc1Cl | 9.65% | 
9 | CC1=CC[C@@H](C(C)(C)O)CC1 | 1.84% | 
10 | CC1(C)[C@H](C(=O)OCc2cccc(Oc3ccccc3)c2)[C@@H]1C=C(Cl)Cl | -2.88% | 
11 | CCCCCCCCCCCCS(=O)(=O)Cl | -4% [at 19 µM] | 
12 | O=C1CCCCCCCCCCCCCC1 | -7.93% | 
13 | CC(C)(C)c1cc(CCC(=O)OCCSCCOC(=O)CCc2cc(C(C)(C)C)c(O)c(C(C)(C)C)c2)cc(C(C)(C)C)c1O | -5.01% [at 42.5 µM] | 
14 | O=C(CCN1CCC(c2ccccc2)C1)c1ccc2c(c1)OCCO2 (stereo not given) | -0.163% [at 42.5 µM] | 
15 | Cc1ccc(S(=O)(=O)C(I)I)cc1 |  | 77 µM (active)
16 | CCCCNc1ccc(NCCCC)c2c1C(=O)c1ccccc1C2=O | -14.1% [at 19 µM] | 
17 | Clc1cccc(Cl)n1 | -0.936% | 
18 | Cc1ccc(C=O)cc1 | 6.44% [at 42.5 µM] | 
19 | CCOc1nc(F)cc2nc(S(=O)(=O)Nc3c(Cl)cccc3C(=O)OC)nn12 | 2.8% | 
20 | Cc1cc(C)c(O)c(C(C)(C)C)c1 | 0% | 

Row | SMILES | activity change, negative = cytotoxicity | Potency
21 | NC(=O)c1ccccc1Cl | -13.5% | 
22 | O=C1CCC/C=C\CCCCCCCCCC1 | 14.3% | 
23 | O=C1OC(O)C(C(Cl)Cl)=C1Cl (stereo not given) | -1.65% | 
24 | CCOc1ccc([N+](=O)[O-])cc1 | 1.54% | 
25 | CCCOC(=O)c1ccc(O)cc1 | 2.89% | 
26 | CCC1(C)C(=O)N(Cl)C(=O)N1Cl (stereo not given) | 0.337% | 
27 | CC(=O)[C@]1(O)Cc2c(O)c3c(c(O)c2[C@@H](O[C@H]2C[C@H](N)[C@H](O)[C@H](C)O2)C1)C(=O)c1ccccc1C3=O |  | 10.6 µM (active)
28 | COc1cc(OC)nc(NC(=O)NS(=O)(=O)Nc2ccccc2C(=O)N(C)C)n1 | -4.06% | 
29 | O=C(N[C@H](CO)[C@H](O)c1ccc([N+](=O)[O-])cc1)C(Cl)Cl | -0.945% | 
30 | O=C(O)C[C@H](O)C[C@H](O)/C=C/c1c(C2CC2)nc2ccccc2c1-c1ccc(F)cc1 | 6.55% [at 19 µM] | 
31 | CCCCCCCCSCc1cc(C)c(O)c(CSCCCCCCCC)c1 | -14.6% | 
32 | CC(C=O)c1ccccc1 (stereo not given) | -0.737% | 
33 | CC(C)(C)C1=CC(=O)C(C(C)(C)C)=CC1=O | 11.6% [at 42.5 µM] | 
34 | COc1cc(C(C)C)ccc1C | -2.73% [at 19 µM] | 
35 | CC(CC(C)(C)C)CC(C)(C)CC(C)(C)C (stereo not given) | 4.53% [at 42.5 µM] | 
36 | c1ccc(-c2ccccc2-c2ccccc2)cc1 | -22.8% | 
37 | CCCCCCCCc1ccc(Nc2ccc(CCCCCCCC)cc2)cc1 | -2.37% [at 42.5 µM] | 
38 | c1ccc2occc2c1 | 1.33% | 
39 | CCn1c2ccccc2c2ccccc21 | -3.29% | 
40 | CCOC(=O)[C@H](O)[C@@H](O)C(=O)OCC | 8.61% | 
